Here are results for 40 compounds from the supplement of paper PMC10941209.

Values without a mark were called inactive.

This experiment relates to Toxoplasma gondii RH 2F1 tachyzoites (intracellular in HFF). The experiment in a line: parasite survival relative to DMSO control; higher = less antiparasitic activity, active = 20 or less. Particulars: 1 µM; 72 h. Put shortly: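 Parasite survival was taken as the CPRG signal relative to DMSO-treated infected wells, given as a percentage. To obtain it, HFF cells (5 × 10^3 cells/well, 96-well plates) were infected for 3 h in D2 medium with 5 × 10^3 β-galactosidase-expressing Toxoplasma gondii RH-2F1 tachyzoites, then exposed to compound at 1 μM for 72 h at 37°C in 5% CO2. Absorbance at 570 nm was measured 30 min after CPRG was added to lysed cells, and 2 or more biological replicates were run.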
On to `CCCC(=O)OCCc1ccccc1`, for which the parasite survival is 57%.

Take `Fc1ccc2c(/C=C/c3nnn[nH]3)c[nH]c2c1`: the parasite survival is 47.3%.

As to `Cn1c2ccccc2c(=O)c2c(O)cccc21`, the parasite survival was 49.5%.

Regarding `Oc1cc(-c2cccc3ccccc23)[nH]n1`, the parasite survival is 55.1%.

On to `CCc1cc(CCC(=O)Nc2ccccc2O)c(O)nc1C`, for which the parasite survival was 70.1%.

As to `N=C(N)NCCCCC(=O)Nc1cc(C(F)(F)F)cc(NC(=O)c2cc(C(=O)Nc3cc(C(F)(F)F)cc(NC(=O)CCCCNC(=N)N)c3O[C@@H]3CCNC3)ncn2)c1O[C@@H]1CCNC1`, the parasite survival was 58.7%.

For `COC(=O)Nc1nc2cc(Sc3ccccc3)ccc2[nH]1`, the parasite survival was 25.4%.

Regarding `COc1cc(Cc2cc(N)nc(N)n2)cc(OC)c1OC`, the parasite survival is 31%.

In the case of `Cc1cc(C)n2nc(C(=O)NS(=O)(=O)c3c(C)cccc3OC(F)(F)F)nc2n1`, the parasite survival is 45.7%.

For `CC(C)n1cnc2c(NCc3ccccc3)nc(NCc3ccccc3)nc21`, the parasite survival is 39.1%.

Consider `O=C(O)c1ccc(-c2ccc(O[C@H]3O[C@H](CO)[C@@H](O)[C@H](O)[C@@H]3O)cc2)cc1`, for which the parasite survival was 46.4%.

For `CCc1cc(O)c(Oc2cccnc2N)cc1F`, the parasite survival is 44.6%.

Take `c1ccc(Cn2c(-c3ccccn3)nc3ccccc32)cc1`: the parasite survival was 61.7%.

As for `COc1cc(Cc2cnc(N)nc2N)cc(OC)c1OC`, the parasite survival is 52.6%.

With `O=C(O)c1ccc(-n2nc(-c3ccccc3O)nc2-c2ccccc2O)cc1`, the parasite survival is 25.7%.

On to `NC[C@H]1OB(O)c2c(OCCCO)cccc21`, for which the parasite survival is 54.2%.

For the compound `C(=C\c1nc2ccccc2[nH]1)/c1ccc2c(c1)OCO2`, the parasite survival is 22.1%.

Regarding `O=C(/C(=C/c1ccc(Cl)cc1Cl)n1ccnc1)c1ccc(Cl)cc1`, the parasite survival is 10.2% (active).

For the compound `CCc1nc(N)nc(N)c1C#CCc1ccccc1`, the parasite survival was 5.77% (active).

`O=C(Nc1ccc(F)cc1)c1nn(-c2ccccc2)c(=O)cc1Cl`: the parasite survival is 42.6%.

Take `Cc1ccc(N2CCC(CCOc3ccc(S(C)(=O)=O)cc3)CC2)nn1`: the parasite survival was 73.2%.

With `CC1=C(/C=C/C(C)=C/C=C/C(C)=C/C(=O)Nc2ccc(O)cc2)C(C)(C)CCC1`, the parasite survival is 35.7%.

For `Nc1nnnn1CCOc1c2[nH]c3ccc(Cl)cc3c2cc2c1[nH]c1ccc(Cl)cc12`, the parasite survival is 28.5%.

As to `Cc1c(F)cccc1NC(=O)Nc1ccc(Cl)c(S(=O)(=O)[C@H]2CCCNC2)c1O`, the parasite survival is 73.2%.

In the case of `COc1ccc2sc3c(c2c1)NC(C)CNC3=O` (stereo not given), the parasite survival is 6.94% (active).

`CC(C)C(=O)N[C@H]1[C@H]([C@H](O)[C@H](O)CO)OC(C(=O)O)=C[C@@H]1N=[N+]=[N-]`: the parasite survival was 72.6%.

As to `COc1ccc2c(c1OC)C(=O)OC2C1c2c(cc3c(c2OC)OCO3)CCN1C` (stereo not given), the parasite survival was 68.3%.

Take `Nc1nc(=O)c(Br)c(-c2ccccc2)[nH]1`: the parasite survival was 75.4%.

For `Cc1cc(-c2ccccc2)c(C(=O)C(=O)Nc2ccc(N3CCN(c4ncc(F)cn4)CC3)cc2)n1C`, the parasite survival is 9.71% (active).

Take `CCCCc1ccc(-c2cc(C(=O)O)cc(-c3ccc(Cl)cc3)n2)cc1`: the parasite survival is 40.8%.

Consider `O[C@@](Cn1cnnn1)(c1ccc(F)cc1F)C(F)(F)c1ccc(-c2ccc(OCC(F)(F)F)cc2)cn1`, for which the parasite survival was 28.8%.

Consider `FC(F)(F)c1cc(C(F)(F)F)c2ccc3nc(-c4nnco4)cn3c2n1`, for which the parasite survival is 77.8%.

As to `Cc1cc(O)c2c(c1)C(=O)c1c(I)c(O)c(I)c(O)c1C2=O`, the parasite survival was 47%.

As to `CCc1nc2ccc(Cl)cn2c1C(=O)NCc1ccc(N2CCC(c3ccc(OC(F)(F)F)cc3)CC2)cc1`, the parasite survival was 28.9%.

For `COc1ccc(NC(=O)c2cc3ccccn3n2)cc1`, the parasite survival was 44.5%.

With `O=C(Nc1nnc(-c2ccccc2)o1)c1ccc(F)cc1`, the parasite survival is 52.8%.

With `O=c1cc(Nc2ccc3ccccc3c2)[nH]c(=O)[nH]1`, the parasite survival is 53.3%.

On to `O=C(c1ccccc1)N1CCN(c2ccccc2NC(=O)C(Cl)(Cl)Cl)CC1`, for which the parasite survival was 63.4%.

With `CCc1c(O)nc2ccc(F)cc2c1OCC1CCC1`, the parasite survival was 41%.

In the case of `Oc1ccc(NCc2ccccc2OCc2ccccc2)cc1`, the parasite survival was 39.5%.
